This note sets out measurements from publication PMC7862700, “An all-to-all approach to the identification of sequence-specific readers for epigenetic DNA modifications on cytosine”.

What all share (test): DAPPL (digital affinity profiling via proximity ligation, sequencing); 10 mM Tris-HCl pH 7.5, 50 mM NaCl, 1 mM DTT, 4% glycerol, room temperature, 30 min; GST-TFs on glutathione beads, 16-mer random dsDNA library, 0.1% formaldehyde crosslink after washing; high values mean tight binding
The target of assay [1] is T1, FEV (Homo sapiens, UniProt Q99581 1-238).
T1 sequence: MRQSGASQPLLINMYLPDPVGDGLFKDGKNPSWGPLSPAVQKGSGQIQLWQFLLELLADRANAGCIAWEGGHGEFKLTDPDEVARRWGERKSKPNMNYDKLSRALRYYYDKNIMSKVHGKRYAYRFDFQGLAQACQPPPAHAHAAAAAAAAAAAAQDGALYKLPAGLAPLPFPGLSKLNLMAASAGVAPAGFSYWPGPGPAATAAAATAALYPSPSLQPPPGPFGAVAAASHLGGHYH
The following applies: protein: recombinant; tags: N-terminal GST; dsDNA, one strand shown. Put shortly:
(§1)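 Pools of DNA-barcoded human transcription factors, expressed in yeast as GST fusions on glutathione beads and combined with a tag-only sample, were incubated with 200 nmole of a 16-mer random double-stranded DNA library. Incubation took 30 min at room temperature in Tris/NaCl/DTT/glycerol buffer and was followed by washing, 0.1% formaldehyde crosslinking, proximity ligation (BsaI/T4 ligase, 1 h, 37 °C), PCR amplification and sequencing on an Illumina NextSeq500. Binding signal is the ratio of a hexamer's read frequency for a factor to its frequency for the tag-only sample.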

Assay [2] addresses ETV5 (Homo sapiens, UniProt P41161 1-510). The following applies: protein: recombinant; tags: N-terminal GST; dsDNA, one strand shown. Put shortly: as §1
The target in assay [3] is HSF1 (Homo sapiens, UniProt Q00613 1-529). The following applies: protein: recombinant; tags: N-terminal GST; chain copies: 3; dsDNA, one strand shown. Put shortly:
as §1

In assay [4] the target is T2, SPIC (Homo sapiens, UniProt Q8N5J4 1-248).
T2 sequence: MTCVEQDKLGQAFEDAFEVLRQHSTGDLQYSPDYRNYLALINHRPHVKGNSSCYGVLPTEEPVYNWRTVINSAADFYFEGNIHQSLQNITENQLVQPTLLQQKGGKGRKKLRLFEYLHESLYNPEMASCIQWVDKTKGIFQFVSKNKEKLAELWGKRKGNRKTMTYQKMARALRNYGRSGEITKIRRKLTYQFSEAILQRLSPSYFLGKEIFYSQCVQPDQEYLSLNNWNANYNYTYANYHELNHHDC
The following applies: protein: recombinant; tags: N-terminal GST; dsDNA, one strand shown. Put shortly: as §1

For assay [5], the target named is ELF4 (Homo sapiens, UniProt Q99607 1-663). The following applies: protein: recombinant; tags: N-terminal GST; dsDNA, one strand shown. Put shortly: as §1
Chain of ELF4 (Q99607 whole entry): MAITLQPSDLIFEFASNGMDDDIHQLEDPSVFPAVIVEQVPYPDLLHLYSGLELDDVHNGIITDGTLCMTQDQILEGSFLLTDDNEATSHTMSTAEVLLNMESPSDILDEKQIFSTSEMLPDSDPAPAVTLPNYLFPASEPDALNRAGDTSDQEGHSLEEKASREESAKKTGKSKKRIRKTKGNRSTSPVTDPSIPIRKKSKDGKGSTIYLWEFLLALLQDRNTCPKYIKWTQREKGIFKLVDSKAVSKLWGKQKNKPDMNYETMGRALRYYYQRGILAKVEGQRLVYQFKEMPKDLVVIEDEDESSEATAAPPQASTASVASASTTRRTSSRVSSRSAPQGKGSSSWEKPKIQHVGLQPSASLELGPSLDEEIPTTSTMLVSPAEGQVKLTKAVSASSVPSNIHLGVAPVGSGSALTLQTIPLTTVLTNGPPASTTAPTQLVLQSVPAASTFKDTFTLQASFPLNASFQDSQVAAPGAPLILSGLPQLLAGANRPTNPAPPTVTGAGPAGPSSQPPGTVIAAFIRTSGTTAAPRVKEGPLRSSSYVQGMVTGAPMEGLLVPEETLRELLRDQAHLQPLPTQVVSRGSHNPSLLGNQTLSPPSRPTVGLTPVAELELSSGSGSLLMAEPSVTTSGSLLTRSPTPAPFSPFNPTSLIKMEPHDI
For assay [6], the target named is T3, ELK4 (Homo sapiens, UniProt P28324-2 1-405).
T3 sequence: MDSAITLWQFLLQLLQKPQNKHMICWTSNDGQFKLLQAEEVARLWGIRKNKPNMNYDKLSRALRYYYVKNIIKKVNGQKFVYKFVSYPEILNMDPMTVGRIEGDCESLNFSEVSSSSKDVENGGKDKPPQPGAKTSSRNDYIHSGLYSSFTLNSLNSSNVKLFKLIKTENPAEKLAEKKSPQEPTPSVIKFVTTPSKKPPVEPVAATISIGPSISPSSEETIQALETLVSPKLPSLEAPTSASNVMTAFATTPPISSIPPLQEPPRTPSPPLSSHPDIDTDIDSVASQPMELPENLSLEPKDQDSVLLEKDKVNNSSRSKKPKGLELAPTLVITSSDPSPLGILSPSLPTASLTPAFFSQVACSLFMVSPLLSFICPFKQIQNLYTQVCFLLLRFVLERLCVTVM
The following applies: protein: recombinant; tags: N-terminal GST; dsDNA, one strand shown. In short, it runs like this: as §1

The target of assay [7] is T4, ETV2 (Homo sapiens, UniProt O00321 1-342).
T4 sequence: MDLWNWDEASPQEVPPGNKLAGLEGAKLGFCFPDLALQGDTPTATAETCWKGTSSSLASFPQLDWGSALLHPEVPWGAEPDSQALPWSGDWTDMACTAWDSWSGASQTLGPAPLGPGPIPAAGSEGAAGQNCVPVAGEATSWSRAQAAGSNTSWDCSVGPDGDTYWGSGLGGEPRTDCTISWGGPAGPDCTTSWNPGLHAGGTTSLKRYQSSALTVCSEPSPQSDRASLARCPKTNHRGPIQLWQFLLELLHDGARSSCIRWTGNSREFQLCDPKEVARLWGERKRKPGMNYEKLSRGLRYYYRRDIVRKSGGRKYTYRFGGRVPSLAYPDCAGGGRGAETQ
The following applies: protein: recombinant; tags: N-terminal GST; dsDNA, one strand shown. Put shortly:
as §1

The target in assay [8] is T5, ELF3 (Homo sapiens, UniProt P78545 1-371).
T5 sequence: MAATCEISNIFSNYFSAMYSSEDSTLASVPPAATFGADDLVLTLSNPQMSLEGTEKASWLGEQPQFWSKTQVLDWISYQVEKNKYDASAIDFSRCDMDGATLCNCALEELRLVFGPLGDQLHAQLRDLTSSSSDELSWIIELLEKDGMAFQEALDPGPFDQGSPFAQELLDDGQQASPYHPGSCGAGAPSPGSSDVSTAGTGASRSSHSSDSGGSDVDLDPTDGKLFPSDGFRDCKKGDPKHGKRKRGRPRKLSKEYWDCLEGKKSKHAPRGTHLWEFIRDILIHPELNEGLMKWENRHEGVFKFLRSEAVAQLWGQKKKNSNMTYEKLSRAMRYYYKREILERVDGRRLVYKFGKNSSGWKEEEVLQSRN
The settings on record: protein: recombinant; tags: N-terminal GST; dsDNA, one strand shown. In short, it runs like this: as §1

Assay [9] addresses CRX (Homo sapiens, UniProt O43186 1-299). The following applies: protein: recombinant; tags: N-terminal GST; dsDNA, one strand shown. In short, it runs like this:
as §1

The target in assay [10] is ETV1 (Homo sapiens, UniProt P50549 1-477). The settings on record: protein: recombinant; tags: N-terminal GST; dsDNA, one strand shown. Put shortly: as §1
Chain of ETV1 (P50549 whole entry): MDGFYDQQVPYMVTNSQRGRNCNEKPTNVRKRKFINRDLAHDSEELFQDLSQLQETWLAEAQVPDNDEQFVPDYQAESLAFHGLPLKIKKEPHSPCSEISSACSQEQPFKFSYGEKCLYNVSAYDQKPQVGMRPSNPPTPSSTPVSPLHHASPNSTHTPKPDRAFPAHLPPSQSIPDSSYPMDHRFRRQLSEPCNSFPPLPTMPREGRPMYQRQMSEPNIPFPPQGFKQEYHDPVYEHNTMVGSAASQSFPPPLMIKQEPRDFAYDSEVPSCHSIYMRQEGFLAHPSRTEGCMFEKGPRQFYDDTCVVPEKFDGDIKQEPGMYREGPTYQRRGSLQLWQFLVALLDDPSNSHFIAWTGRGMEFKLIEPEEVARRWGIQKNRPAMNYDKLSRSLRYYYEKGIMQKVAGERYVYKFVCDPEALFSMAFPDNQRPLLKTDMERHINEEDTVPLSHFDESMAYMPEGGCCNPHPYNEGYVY
In assay [11] the target is T6, ERF (Homo sapiens, UniProt P50548 1-548).
T6 sequence: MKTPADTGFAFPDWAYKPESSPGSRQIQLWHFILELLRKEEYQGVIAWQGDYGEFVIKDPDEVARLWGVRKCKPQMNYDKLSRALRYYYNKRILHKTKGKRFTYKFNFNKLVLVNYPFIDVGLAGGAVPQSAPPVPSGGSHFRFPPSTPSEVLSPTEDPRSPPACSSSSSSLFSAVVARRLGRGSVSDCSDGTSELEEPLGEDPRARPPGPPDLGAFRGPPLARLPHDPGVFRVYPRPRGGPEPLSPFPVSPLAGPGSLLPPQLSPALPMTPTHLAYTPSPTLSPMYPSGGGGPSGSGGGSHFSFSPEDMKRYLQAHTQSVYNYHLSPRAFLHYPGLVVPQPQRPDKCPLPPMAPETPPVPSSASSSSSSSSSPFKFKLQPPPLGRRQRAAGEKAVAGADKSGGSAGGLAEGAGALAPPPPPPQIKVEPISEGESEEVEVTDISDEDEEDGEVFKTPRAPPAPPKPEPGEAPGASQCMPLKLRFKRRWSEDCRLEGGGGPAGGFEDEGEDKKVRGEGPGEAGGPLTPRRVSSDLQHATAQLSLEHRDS
The settings on record: protein: recombinant; tags: N-terminal GST; dsDNA, one strand shown. In short, it runs like this: as §1

The target of assay [12] is T7, ETV3L (Homo sapiens, UniProt Q6ZN32 1-361).
T7 sequence: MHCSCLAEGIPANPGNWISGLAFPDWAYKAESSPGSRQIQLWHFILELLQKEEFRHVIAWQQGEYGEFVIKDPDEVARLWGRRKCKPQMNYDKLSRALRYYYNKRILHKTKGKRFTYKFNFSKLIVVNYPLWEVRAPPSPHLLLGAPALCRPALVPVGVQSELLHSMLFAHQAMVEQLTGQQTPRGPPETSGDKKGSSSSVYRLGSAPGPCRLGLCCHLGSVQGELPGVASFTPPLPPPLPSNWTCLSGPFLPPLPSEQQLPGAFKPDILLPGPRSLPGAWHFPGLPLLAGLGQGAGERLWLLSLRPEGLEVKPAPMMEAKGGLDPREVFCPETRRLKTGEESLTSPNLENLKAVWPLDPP
The settings on record: protein: recombinant; tags: N-terminal GST; dsDNA, one strand shown. In short, it runs like this: as §1

Assay [13] concerns the target T8, ETS2 (Homo sapiens, UniProt P15036 1-469).
T8 sequence: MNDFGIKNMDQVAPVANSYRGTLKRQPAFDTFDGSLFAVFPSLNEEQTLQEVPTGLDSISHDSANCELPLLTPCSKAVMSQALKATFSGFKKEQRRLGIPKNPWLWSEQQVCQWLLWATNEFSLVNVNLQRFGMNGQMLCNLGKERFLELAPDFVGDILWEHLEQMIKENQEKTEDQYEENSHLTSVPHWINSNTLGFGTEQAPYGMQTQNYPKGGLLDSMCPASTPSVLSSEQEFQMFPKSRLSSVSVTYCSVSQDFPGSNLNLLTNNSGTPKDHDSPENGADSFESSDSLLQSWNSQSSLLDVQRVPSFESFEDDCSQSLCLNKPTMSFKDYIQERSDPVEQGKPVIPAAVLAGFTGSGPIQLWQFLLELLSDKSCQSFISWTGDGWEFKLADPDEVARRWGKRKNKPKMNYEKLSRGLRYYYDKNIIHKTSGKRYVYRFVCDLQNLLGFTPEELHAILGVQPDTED
The following applies: protein: recombinant; tags: N-terminal GST; dsDNA, one strand shown. Put shortly: as §1

Assay [14] addresses T9, SPDEF (Homo sapiens, UniProt O95238 1-335).
T9 sequence: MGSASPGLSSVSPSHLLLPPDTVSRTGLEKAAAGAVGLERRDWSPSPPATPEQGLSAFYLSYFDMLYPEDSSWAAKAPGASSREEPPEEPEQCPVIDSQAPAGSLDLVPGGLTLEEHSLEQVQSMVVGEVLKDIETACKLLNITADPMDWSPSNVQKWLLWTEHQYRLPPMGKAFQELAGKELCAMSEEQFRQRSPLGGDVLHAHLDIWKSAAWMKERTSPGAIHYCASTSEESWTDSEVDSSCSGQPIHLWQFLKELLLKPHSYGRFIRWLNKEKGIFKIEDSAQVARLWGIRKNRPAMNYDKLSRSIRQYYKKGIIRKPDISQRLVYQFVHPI
The settings on record: protein: recombinant; tags: N-terminal GST; dsDNA, one strand shown. In short, it runs like this:
as §1

Assay [15] concerns the target T10, ETV7 (Homo sapiens, UniProt Q9Y603 1-341).
T10 sequence: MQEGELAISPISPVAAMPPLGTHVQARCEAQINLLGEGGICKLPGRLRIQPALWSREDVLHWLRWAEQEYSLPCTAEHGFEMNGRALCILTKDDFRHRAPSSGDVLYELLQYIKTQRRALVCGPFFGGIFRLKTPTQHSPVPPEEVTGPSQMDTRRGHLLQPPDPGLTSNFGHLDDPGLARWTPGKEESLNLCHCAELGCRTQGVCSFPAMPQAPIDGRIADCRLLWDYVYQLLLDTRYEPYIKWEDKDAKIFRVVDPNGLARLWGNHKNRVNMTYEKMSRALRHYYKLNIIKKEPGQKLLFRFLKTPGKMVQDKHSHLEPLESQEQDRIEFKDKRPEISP
The settings on record: protein: recombinant; tags: N-terminal GST; dsDNA, one strand shown. In short, it runs like this: as §1

Assay [16] addresses T11, ELF5 (Homo sapiens, UniProt Q9UKW6-2 1-255).
T11 sequence: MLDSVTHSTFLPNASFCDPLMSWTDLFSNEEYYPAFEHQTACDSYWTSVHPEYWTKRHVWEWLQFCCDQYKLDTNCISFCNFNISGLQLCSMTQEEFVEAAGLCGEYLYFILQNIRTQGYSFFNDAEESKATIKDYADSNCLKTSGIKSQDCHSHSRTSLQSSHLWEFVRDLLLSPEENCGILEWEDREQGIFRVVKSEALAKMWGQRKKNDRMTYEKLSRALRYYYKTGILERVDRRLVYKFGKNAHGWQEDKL
The following applies: protein: recombinant; tags: N-terminal GST; dsDNA, one strand shown. Put shortly: as §1

In assay [17] the target is T12, ETV3 (Homo sapiens, UniProt P41162-2 1-143).
T12 sequence: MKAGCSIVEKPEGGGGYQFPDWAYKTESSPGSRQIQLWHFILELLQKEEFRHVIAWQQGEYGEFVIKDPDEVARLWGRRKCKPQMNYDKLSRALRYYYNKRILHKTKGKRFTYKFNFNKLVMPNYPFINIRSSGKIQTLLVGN
The following applies: protein: recombinant; tags: N-terminal GST; dsDNA, one strand shown. Put shortly: as §1

The target in assay [18] is ETV6 (Homo sapiens, UniProt P41212 1-452). The settings on record: protein: recombinant; tags: N-terminal GST; dsDNA, one strand shown. Put shortly: as §1
Chain of ETV6 (P41212 whole entry): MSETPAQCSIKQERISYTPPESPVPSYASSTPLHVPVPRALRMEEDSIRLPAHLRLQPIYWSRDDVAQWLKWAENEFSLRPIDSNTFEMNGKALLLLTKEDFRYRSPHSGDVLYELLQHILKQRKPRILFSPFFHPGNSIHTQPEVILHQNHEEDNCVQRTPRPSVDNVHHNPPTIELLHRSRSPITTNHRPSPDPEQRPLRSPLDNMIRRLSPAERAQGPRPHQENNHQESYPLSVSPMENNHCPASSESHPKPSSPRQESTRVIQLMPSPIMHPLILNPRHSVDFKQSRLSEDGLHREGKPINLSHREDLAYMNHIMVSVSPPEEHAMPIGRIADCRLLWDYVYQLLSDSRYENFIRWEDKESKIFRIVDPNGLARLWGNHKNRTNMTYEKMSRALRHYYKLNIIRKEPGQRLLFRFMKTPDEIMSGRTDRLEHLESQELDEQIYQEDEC

Chain of ETV5 (P41161 whole entry): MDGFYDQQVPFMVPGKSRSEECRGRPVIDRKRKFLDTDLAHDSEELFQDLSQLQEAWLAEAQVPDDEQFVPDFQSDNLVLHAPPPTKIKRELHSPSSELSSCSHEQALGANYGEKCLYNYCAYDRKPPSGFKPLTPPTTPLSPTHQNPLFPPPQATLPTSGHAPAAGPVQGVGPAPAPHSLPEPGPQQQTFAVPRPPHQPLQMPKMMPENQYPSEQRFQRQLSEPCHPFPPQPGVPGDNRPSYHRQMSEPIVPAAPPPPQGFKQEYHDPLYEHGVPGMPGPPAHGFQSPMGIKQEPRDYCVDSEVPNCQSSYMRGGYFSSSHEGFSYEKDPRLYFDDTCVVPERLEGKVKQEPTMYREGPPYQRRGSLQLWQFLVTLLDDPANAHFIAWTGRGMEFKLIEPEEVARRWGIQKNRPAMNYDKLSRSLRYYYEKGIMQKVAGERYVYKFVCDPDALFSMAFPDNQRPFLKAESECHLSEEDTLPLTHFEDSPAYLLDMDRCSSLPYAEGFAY
Chain of CRX (O43186 whole entry): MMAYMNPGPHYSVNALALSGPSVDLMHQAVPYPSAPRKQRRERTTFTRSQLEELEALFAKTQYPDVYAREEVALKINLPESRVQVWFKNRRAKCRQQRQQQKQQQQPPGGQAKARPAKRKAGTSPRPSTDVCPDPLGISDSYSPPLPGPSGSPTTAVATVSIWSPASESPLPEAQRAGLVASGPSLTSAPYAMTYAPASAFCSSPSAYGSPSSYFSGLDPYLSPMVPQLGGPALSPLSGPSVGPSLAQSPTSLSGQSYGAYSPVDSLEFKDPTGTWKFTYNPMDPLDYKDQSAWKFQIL
Chain of HSF1 (Q00613 whole entry): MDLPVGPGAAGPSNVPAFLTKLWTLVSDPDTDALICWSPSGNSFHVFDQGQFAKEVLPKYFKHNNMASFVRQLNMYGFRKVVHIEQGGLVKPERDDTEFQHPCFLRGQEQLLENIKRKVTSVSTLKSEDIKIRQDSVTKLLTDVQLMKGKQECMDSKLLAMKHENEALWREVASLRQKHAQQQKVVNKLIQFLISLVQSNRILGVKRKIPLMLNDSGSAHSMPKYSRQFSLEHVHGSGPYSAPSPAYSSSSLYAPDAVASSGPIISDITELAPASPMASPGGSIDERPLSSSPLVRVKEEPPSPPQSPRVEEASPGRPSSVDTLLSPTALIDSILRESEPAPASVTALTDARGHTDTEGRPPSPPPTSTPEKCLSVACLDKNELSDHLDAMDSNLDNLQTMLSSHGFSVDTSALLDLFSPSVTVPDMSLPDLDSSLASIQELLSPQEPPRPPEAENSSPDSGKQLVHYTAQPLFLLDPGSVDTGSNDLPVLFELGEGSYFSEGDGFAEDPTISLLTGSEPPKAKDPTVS

As to GATTCT, the binding signal in assay [1] was 1.13 fold enrichment (6-mer frequency, TF over GST control); in [2], 1.18 fold enrichment (6-mer frequency, TF over GST control); in [3] it was 2.08 fold enrichment (6-mer frequency, TF over GST control); in assay [4], 1.11 fold enrichment (6-mer frequency, TF over GST control); in [5], 1.19 fold enrichment (6-mer frequency, TF over GST control); in assay [6], 1.36 fold enrichment (6-mer frequency, TF over GST control). Moreover, the binding signal in assay [7] is 1.15 fold enrichment (6-mer frequency, TF over GST control); in assay [8], 1.05 fold enrichment (6-mer frequency, TF over GST control); in [9], 1.58 fold enrichment (6-mer frequency, TF over GST control); in assay [10], 1.25 fold enrichment (6-mer frequency, TF over GST control); in assay [11], 1.13 fold enrichment (6-mer frequency, TF over GST control); in [12], 1.17 fold enrichment (6-mer frequency, TF over GST control). Moreover, the binding signal in [13] was 1.23 fold enrichment (6-mer frequency, TF over GST control); in assay [14] it was 1.09 fold enrichment (6-mer frequency, TF over GST control); in assay [15], 1.23 fold enrichment (6-mer frequency, TF over GST control); in assay [16], 1.11 fold enrichment (6-mer frequency, TF over GST control); in [17], 1.28 fold enrichment (6-mer frequency, TF over GST control); in assay [18], 1.19 fold enrichment (6-mer frequency, TF over GST control).
